Compound activity from PubChem BioAssay.
Most compounds without a hit are left out; they make up all but 4.1% or so of the library.
hcDAF-12 act: H. contortus DAF-12 activation, primary screen; HEK293 hcDAF-12 lit1-tk-luc reporter, luminescence; 0% DMSO, 100% Δ7-dafachronic acid; activation, % at 6.8 µM; hit rate 1.4% among 370,000; AID 652067;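 active = activation above the mean of all tested compounds plus 3 SD, cut at about 5.5% in these data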
ssDAF-12 act: activates DAF-12 receptor from parasite S. stercoralis; activation, % at 6.8 µM; hit rate 1% among 370,000; AID 652126; HEK293 ssDAF-12/GRIP1 lit1-tk-luc reporter, luminescence; % of 3 µM dafachronic acid response;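 active = activation above the mean over all tested compounds plus 3 SD, cut at about 0.9% in these data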
DAX1 inh-1: inhibits human nuclear receptor DAX1; HEK293 Gal4-DAX1 luciferase reporter, luminescence; hit rate 0.99% among 340,000; P51843; AID 504766; inhibition, % at 6.75 µM;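 active = inhibition above the mean over all tested compounds plus 3 SD, cut at about 4.2% in these data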;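 note: inhibition shows as a rise in luminescence from relieved DAX1 repression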
Target sequence (P51843 207-470 limits assumed): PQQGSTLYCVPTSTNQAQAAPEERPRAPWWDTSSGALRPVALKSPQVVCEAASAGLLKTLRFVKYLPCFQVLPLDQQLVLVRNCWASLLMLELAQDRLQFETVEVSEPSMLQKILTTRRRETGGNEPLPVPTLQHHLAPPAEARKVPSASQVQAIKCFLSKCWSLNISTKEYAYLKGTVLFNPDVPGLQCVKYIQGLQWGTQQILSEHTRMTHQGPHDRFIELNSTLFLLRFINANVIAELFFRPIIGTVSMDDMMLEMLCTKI
hgDAF-12 ag: activates the H. glycines DAF-12 receptor ligand-binding domain. HEK293 GAL4-hgDAF12 UAS-luciferase reporter, agonist luminescence; normalized to butyrate control. activation, % at 6.8 µM. hit rate 1.8% among 370,000;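 active = activation above a cutoff set at the mean of all screened compounds plus 3 SD, cut at about 10% in these data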
DAX1 inh-2: inhibitors of DAX1 repression of SF-1 activated StAR promoter. hit rate 1.1% among 370,000. AID 652010. HEK293T StAR-luciferase reporter, SF-1/DAX-1 repression relief. inhibition, % at 6.8 µM;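 active = inhibition above the mean over all tested compounds plus 3 SD, cut at about 3.6% in these data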;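 note: higher inhibition means more luminescence from relief of DAX-1 repression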
Each line names hits and unclear results; the compound was inactive in the other large screens.

O=C(Nc1cccc(C(=O)Nc2ccc(Cl)cn2)c1)c1ccccc1	none
Clc1ccc(OCCOc2ccc(Br)nc2Br)c(Cl)c1	none (no result: DAX1 inh-1, DAX1 inh-2)
COc1cccc(NC(=O)CN(C)C(=O)c2cc3c(s2)CCCC3)c1	DAX1 inh-2 3.7
Fc1ccc(-c2nnn3c2nc(NCc2ccccc2)c2ccccc23)cc1	none
CCC(C)(C)C(=O)N1CCc2cc(S(=O)(=O)N(C)Cc3ccco3)ccc21	none (no result: DAX1 inh-1)
CCN(CC)C(=O)c1ncn2c1C(=O)N[C@H](C)C2	none (no result: DAX1 inh-1)
O=C1CC(SC2=NCCS2)C(=O)N1c1ccc(Cl)cc1 (stereo unspecified)	ssDAF-12 act 1.4
O=C(Cc1ccc([N+](=O)[O-])cc1)NCc1ccccc1Cl	none
CC(C)(C)c1csc(NC(=O)Nc2ccccc2)n1	hgDAF-12 ag 12
O=C(N/N=C/C=C\c1ccco1)c1cccs1	ssDAF-12 act 1.3 (no result: DAX1 inh-1)
O=C(NCc1ccco1)C1CCCN(S(=O)(=O)c2ccccc2F)C1 (stereo unspecified)	none (no result: DAX1 inh-1)
O=c1c(N2CCOCC2)c(N2CCOCC2)c1=O	DAX1 inh-1 7.2
CCCCCCCCN1C(=O)[C@@H](CC(=O)NCCCOCCCC)C[C@@]2(C(=O)OC)C1=C[C@H](COCc1ccccc1)O[C@@H]2C	none (no result: DAX1 inh-1)
O=C(OCC#CCSc1nnc(-c2cccc3ccccc23)o1)c1cccc(F)c1	none (no result: DAX1 inh-1, DAX1 inh-2)
CCOC(=O)[C@H]1[C@H]2COc3ccc(OC)cc3[C@@H]2N2C(=O)CN(CCc3c[nH]c4ccccc34)C(=O)[C@@]12C	ssDAF-12 act 1.0
COC(=O)C1CN(Cc2cn(CCC3OCCO3)nn2)CCS(=O)(=O)N1Cc1ccc(C)cc1 (stereo unspecified)	none (no result: DAX1 inh-1)
CCOC(=O)[C@]12CCC=C1N(Cc1ccccc1)C(=O)[C@H](CC(=O)N1CCOCC1)C2	DAX1 inh-2 4.3 (no result: DAX1 inh-1)
CCCCN(CC)CCNC(=O)c1cc2c(=O)n(C)c3ccccc3c2n1C	none
CCC[C@H]1[C@@H](OC(=O)NCc2cccnc2)CC[C@@]23CCCN2C(=O)CCC[C@@H]13	none (no result: DAX1 inh-1, DAX1 inh-2)
Cc1nc2c(OCc3ccc(Cl)cc3)cccn2c1N(C)C(=O)CCC1CCCC1	hgDAF-12 ag 10.5 (no result: DAX1 inh-1)
O=C(CCS(=O)(=O)c1ccccc1)N(CCCN1CCOCC1)c1nc2c(F)cccc2s1	none
CCN(CC)CCNC(=O)c1cc2c(=O)n(C)c3ccccc3c2n1C	DAX1 inh-2 4.2
CN(c1cccnc1)c1ccc(NC(=O)Cc2c[nH]c3ccccc23)cc1-c1cccnc1F	none (no result: DAX1 inh-1)
CC(=O)Nc1cc2c3c(cccc3c1)-c1ccccc1-2	hgDAF-12 ag 11.3
Cc1cc(C)cc(NC(=O)OC2CCC23CCCCC3)c1 (stereo unspecified)	none (no result: DAX1 inh-1)
Cc1cc2nc(-c3ccc(F)cc3)c(CC3CCCCC3)n2c(C)c1Br	ssDAF-12 act 1.0 (no result: DAX1 inh-1)
O=C(N/N=C/c1ccc(OC(=O)c2ccccc2Cl)cc1)c1ccccn1	none (no result: hcDAF-12 act, ssDAF-12 act, hgDAF-12 ag, DAX1 inh-2)
O=C(NC(=S)NCc1ccccc1)c1ccc(Br)o1	none
O=C(OCC#CCSc1nnc(-c2cccc3ccccc23)o1)c1ccc(F)c(F)c1	none (no result: DAX1 inh-1, DAX1 inh-2)
CCCCNC(=O)C[C@@H]1C(=O)N2CCCC3=C2[C@@]1(C(=O)OCC)CCC3	none (no result: DAX1 inh-1)
COc1ccc(NC(=O)C2C3C=CC(C3)C2C(=O)NCc2ccco2)c(OC)c1 (stereo unspecified)	DAX1 inh-1 5.9
CC1CCN(C(=O)Cn2nnc(-c3cccs3)n2)CC1	DAX1 inh-1 6.0, DAX1 inh-2 3.6
CCOC(=O)c1sc(-c2ccc(Br)cc2)cc1N	hgDAF-12 ag 11
Cc1ccc(Cl)c(OCC(=O)OCC(=O)c2ccc[nH]2)c1	none
COc1ccccc1C(=O)NNC(=O)c1cccc(C)c1	ssDAF-12 act 1.1
O=C1NC(=O)C2(N1)C(=O)c1cccc3cccc2c13 (stereo unspecified)	none
O=C(OCC#CCSc1nnc(-c2cccc3ccccc23)o1)C1CC1	none (no result: DAX1 inh-1, DAX1 inh-2)
O=C(c1cccs1)n1nc(-c2ccccc2)nc1NCc1ccco1	none
COc1ccc(NC(=O)CN(C)C(=O)Cc2ccc(S(=O)(=O)N3CCOCC3)s2)cc1	DAX1 inh-2 4.4
O=C(Nc1cnc2ccccn2c1=O)c1ccc(F)cc1	hgDAF-12 ag 11
Oc1ccc(-c2nnc(SCc3ccccc3)o2)cc1	hgDAF-12 ag 11
Cc1nc(Nc2ccc(S(N)(=O)=O)cc2)sc1-c1ccccc1	none
COc1cccc(S(=O)(=O)N(C)C[C@H]2Oc3ncc(Br)cc3C(=O)N([C@H](C)CO)C[C@H]2C)c1	none
COc1ccc(OCc2cccc(C(=O)O)c2)cc1	hcDAF-12 act 5.8
O=C(Nc1cccc(Br)c1)OC1CC2CC1[C@H]1CCCCN1[C@H]2Cc1ccccc1 (stereo partly specified)	none (no result: DAX1 inh-1)
Cn1cccc1/C=N/NC(=O)c1ccccn1	hgDAF-12 ag 11.6, DAX1 inh-2 3.7
Cc1nn(-c2ccccc2)c(C)c1/C=N/NC(=O)c1[nH][nH]c(=O)c1C	none (no result: DAX1 inh-1)
O=C1NC(=S)CN1c1ccccc1	DAX1 inh-1 5.6
COC(=O)[C@]12C[C@H](CC(=O)NCCC(C)C)C(=O)N(CCc3ccc(OC)c(OC)c3)C1=C[C@H](C1CCCC1)O[C@@H]2C	none (no result: DAX1 inh-1)
CCOC(=O)CC[C@@]1(C(=O)OCC)C[C@@H](CC(=O)NCc2ccc(C)o2)C(=O)N2CCCC=C21	none (no result: DAX1 inh-1)
CC(C)CC(=O)N1CCN(C(=O)c2ccco2)CC1	hcDAF-12 act 5.7
CC(=Nc1cccc(O)c1)c1sc2ccccc2c1O	ssDAF-12 act 1.5
S=c1nc(-c2ccccc2)c(-c2ccccc2)n[nH]1	none
COc1ccc(NC(=O)CN(C)C(=O)Cc2c[nH]c3ccccc23)cc1	hcDAF-12 act 6.4
O=C(NCCc1c[nH]c2ccccc12)[C@H](Cc1c[nH]c2ccccc12)NC1(C(=O)NC2CCCCC2)CCCCCCC1	none (no result: DAX1 inh-1, DAX1 inh-2)
O=C(Cn1cnc2ccccc2c1=O)N1CCN(C(=O)C2CCCO2)CC1 (stereo unspecified)	none (no result: DAX1 inh-1)
O=C(O)c1cccc(N=NN2CCOCC2)c1	DAX1 inh-2 3.7 (no result: DAX1 inh-1)
NNC(=O)c1ccc(COc2ccc3c(c2)CCC3)o1	hgDAF-12 ag 11
CC(=O)N[C@@H](C)CCc1ccc(Oc2ccc(OC(C)C)nc2)cc1	none (no result: DAX1 inh-1, DAX1 inh-2)
N#CC1=C(N)Nc2nc3ccccc3n2C1c1ccc(F)cc1 (stereo unspecified)	ssDAF-12 act 1.3
CC(=O)NC(Cc1cccc(F)c1)C(=O)NC1CCN(C(=O)c2cccc(C)c2)CC1 (stereo unspecified)	DAX1 inh-1 5.4
O=C(NNS(=O)(=O)c1ccccc1[N+](=O)[O-])c1cccc(Cl)c1	ssDAF-12 act 1.1
O=C(Nc1ccc(F)cc1)c1ccc2ncsc2c1	hgDAF-12 ag 12
COCCCN1C(=O)[C@H](CC(=O)N2CCOCC2)[C@]2(C(=O)OC)CCCCC=C12	none (no result: DAX1 inh-1)
